Here are results for 41 compounds from PubChem BioAssay (NCATS).

Experiment [1] concerns the target Rap guanine nucleotide exchange factor 3 (Homo sapiens) (UniProt O95398). Put plainly: Confirmatory qHTS for agonist of cAMP-regulated guanine nucleotide exchange factor 3 (EPAC1) (AID 1645881).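 Further: EPAC1 catalysed release of BODIPY-GDP from Rap1B seen as fluorescence loss; 100% = effect of cAMP agonist control; nearly all actives have a fitted effect of over 75% in size.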 A general note: qHTS replaces the single test concentration by a dilution series.
The target in experiment [2] is Rap guanine nucleotide exchange factor 4 (Homo sapiens) (UniProt Q8WZA2). Briefly: Confirmatory qHTS for agonist of cAMP-regulated guanine nucleotide exchange factor 4 (EPAC2) (AID 1645884).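 Further: nucleotide exchange releases bodipy-GDP from Rap1 and this lowers its fluorescence; on the % scale 0 is the no-effect control and ±100 the full control effect; nearly all actives have a fitted effect of over 65% in size.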
The target is the same in experiment [3]. Briefly: Confirmatory qHTS for antagonist of cAMP-regulated guanine nucleotide exchange factor 4 (EPAC2) (AID 1645885). Further: nearly all actives have a fitted effect of over 25% in size. Further: potency means the concentration at half of the fitted maximal effect. On activity change, negative = inhibition: on the % scale 0 is the no-effect control and ±100 the full control effect.
The target in experiment [4] is Rap guanine nucleotide exchange factor 3 (Homo sapiens) (UniProt O95398). Briefly: Counterscreen qHTS for antagonist of cAMP-regulated guanine nucleotide exchange factor 3 (EPAC1) (AID 1645888).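 Further: fluorescence loss as bound BODIPY-GDP is released from Rap1B; % of control where 0% means no effect.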 Summed up:
(§1)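 Measured: fluorescence of BODIPY-GDP bound to Rap1B, which falls as exchange proceeds. Conditions include 50 uM competing GDP, 5 and 30 min reads, and a later cAMP challenge for antagonist detection.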
For orientation: A counterscreen serves to expose hits that act by an unwanted route or on another target.

Experiment [5] shares this target. Briefly: Counterscreen qHTS for agonist of cAMP-regulated guanine nucleotide exchange factor 3 (EPAC1) (AID 1645889). Further: % of control where 0% means no effect; nearly all actives have a fitted effect of over 40% in size. The procedure, abridged:
as §1

The structures appear in SMILES notation. Values joined by “and” are separate entries in the source; they are usually repeats but may differ in a detail not shown here. Identical values can stand only once. Inconclusive results are not listed. Some compounds were tested as several samples or in several runs, with calls that do not always agree. Active and inactive are the calls of the source. The call rests on the fitted dose curve; in most records, active means well fitted curve in the direction sought with a large enough effect; inconclusive means small, poorly fitted or top-dose-only effect, or another doubt; inactive means no such curve, though single readings can be large; an effect the other way counts as inactive or inconclusive.

Sequence of Rap guanine nucleotide exchange factor 3 (Homo sapiens) (O95398 whole entry, looked up): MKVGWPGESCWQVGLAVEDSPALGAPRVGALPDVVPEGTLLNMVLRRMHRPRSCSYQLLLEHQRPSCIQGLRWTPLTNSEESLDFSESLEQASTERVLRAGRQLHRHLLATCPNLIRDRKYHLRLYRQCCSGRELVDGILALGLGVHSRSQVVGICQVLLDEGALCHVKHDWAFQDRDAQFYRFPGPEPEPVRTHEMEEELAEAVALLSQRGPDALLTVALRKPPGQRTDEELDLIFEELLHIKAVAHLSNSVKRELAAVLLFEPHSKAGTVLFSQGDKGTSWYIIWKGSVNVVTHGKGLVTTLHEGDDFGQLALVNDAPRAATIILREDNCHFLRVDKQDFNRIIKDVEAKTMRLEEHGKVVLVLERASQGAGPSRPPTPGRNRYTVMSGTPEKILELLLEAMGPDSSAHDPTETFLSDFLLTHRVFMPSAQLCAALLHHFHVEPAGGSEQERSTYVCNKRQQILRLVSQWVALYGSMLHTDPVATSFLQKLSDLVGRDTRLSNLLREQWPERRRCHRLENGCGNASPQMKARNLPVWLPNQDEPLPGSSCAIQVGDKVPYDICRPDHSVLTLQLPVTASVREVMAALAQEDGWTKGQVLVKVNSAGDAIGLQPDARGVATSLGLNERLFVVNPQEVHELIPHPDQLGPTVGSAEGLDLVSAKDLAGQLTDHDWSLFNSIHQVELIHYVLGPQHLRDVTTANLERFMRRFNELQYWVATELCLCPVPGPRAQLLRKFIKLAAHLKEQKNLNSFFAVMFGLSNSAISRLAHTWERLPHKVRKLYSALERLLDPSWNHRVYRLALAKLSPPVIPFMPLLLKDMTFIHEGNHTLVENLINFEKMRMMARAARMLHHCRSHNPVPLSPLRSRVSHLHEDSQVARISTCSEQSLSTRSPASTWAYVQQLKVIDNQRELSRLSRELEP
Sequence of Rap guanine nucleotide exchange factor 4 (Homo sapiens) (Q8WZA2 whole entry, looked up): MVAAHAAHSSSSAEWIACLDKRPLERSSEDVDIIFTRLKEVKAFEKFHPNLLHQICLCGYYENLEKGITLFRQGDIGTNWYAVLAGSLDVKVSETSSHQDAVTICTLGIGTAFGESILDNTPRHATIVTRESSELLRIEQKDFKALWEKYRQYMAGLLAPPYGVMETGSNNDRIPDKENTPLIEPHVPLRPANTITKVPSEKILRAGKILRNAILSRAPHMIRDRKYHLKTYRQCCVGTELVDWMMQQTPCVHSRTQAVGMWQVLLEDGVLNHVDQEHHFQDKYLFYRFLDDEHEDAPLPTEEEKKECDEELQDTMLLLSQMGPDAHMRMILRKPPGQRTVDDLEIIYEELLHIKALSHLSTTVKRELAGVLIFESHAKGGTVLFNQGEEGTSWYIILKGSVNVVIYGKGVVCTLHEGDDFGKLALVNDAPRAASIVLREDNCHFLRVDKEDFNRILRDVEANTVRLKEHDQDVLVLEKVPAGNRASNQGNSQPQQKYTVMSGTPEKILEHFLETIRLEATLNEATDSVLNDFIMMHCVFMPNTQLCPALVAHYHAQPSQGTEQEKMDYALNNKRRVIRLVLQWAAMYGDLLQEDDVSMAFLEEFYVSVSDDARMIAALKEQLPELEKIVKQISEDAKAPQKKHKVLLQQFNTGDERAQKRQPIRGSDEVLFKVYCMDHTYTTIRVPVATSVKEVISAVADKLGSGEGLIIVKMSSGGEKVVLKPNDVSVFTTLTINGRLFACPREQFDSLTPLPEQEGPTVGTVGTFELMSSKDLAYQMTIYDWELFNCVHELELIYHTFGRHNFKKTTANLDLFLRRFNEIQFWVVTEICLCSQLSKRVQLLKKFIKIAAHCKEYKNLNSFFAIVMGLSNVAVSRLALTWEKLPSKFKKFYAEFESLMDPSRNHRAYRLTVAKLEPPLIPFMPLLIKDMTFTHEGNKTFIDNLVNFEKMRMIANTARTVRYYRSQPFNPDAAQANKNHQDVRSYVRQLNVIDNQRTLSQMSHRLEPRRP

On to `Cc1cc(NS(=O)(=O)c2ccc(Nc3nc(-c4ccc(O)cc4)cs3)cc2)no1`, for which the Potency result in experiment [1], in experiment [2], in experiment [4] and in experiment [5] was “inactive” throughout. The Potency in experiment [3] is 26.9 µM (active).
Consider `COc1ccc(C(=O)c2nccc3ccccc23)cc1`, for which the Potency result in experiment [1], in experiment [2], in experiment [3], in experiment [4] and in experiment [5] was “inactive” each time.
Turning to `Fc1cccc(Cc2c(-c3ccc(Cl)cc3)nc3ccc(Cl)cn23)c1`, the Potency entry in experiment [1] and in experiment [3] was “inactive” in each case. For the same compound, the activation in experiment [2] is 7.12% [at 17.1 µM, percent relative to cAMP agonist control] (inactive); in experiment [5], 23% [at 30.8 µM] (inactive). Further, the activity change, negative = inhibition in experiment [4] is -4.02% [at 30.8 µM] (inactive).
Take `O=c1cc(-c2c(O)c3ccccc3n(Cc3ccccc3)c2=O)[nH][nH]1`: the Potency result in experiment [1], in experiment [2], in experiment [3], in experiment [4] and in experiment [5] was “inactive” throughout.
`Cc1ccn2cc(-c3cccc(NC(=O)c4cccs4)c3)nc2c1`: the Potency result in experiment [1], in experiment [2], in experiment [3], in experiment [4] and in experiment [5] was “inactive” throughout.
On to `O=C(O)C(Cc1c[nH]c2ccccc12)NS(=O)(=O)c1cccc(Cl)c1Cl` (stereo not given), for which the Potency entry in experiment [1], in experiment [2], in experiment [3], in experiment [4] and in experiment [5] was “inactive” in each case.
Consider `CCN(C(=O)c1noc2c1COc1ccc(C)cc1-2)c1cccc(C)c1`, for which the Potency result in experiment [1], in experiment [2], in experiment [3], in experiment [4] and in experiment [5] was “inactive” in each case.
With `COc1ccccc1N1CCN(CC(O)COc2ccc(C)cc2C(C)(C)C)CC1` (stereo not given), the Potency result in experiment [1], in experiment [2], in experiment [3], in experiment [4] and in experiment [5] was “inactive” throughout.
For the compound `CCn1c(C(=O)N2CCc3ccccc3C2)cc2sccc21`, the Potency entry in experiment [1], in experiment [2], in experiment [4] and in experiment [5] was “inactive” in each case. The Potency in experiment [3] is 53.6 µM (active).
With `CN(C)c1ccc(C=C(C#N)C(=O)c2ccccc2)cc1Br`, the Potency entry in experiment [1], in experiment [2], in experiment [3], in experiment [4] and in experiment [5] was “inactive” in each case.
For the compound `CN(CC(=O)Nc1ccccc1C(F)(F)F)C(=O)c1cc(-c2cccs2)nn1-c1ccccc1`, the Potency result in experiment [1], in experiment [2], in experiment [3], in experiment [4] and in experiment [5] was “inactive” throughout.
Regarding `COc1ccc(S(=O)(=O)Nc2ccccc2SC)cc1C`, the Potency entry in experiment [1], in experiment [2], in experiment [4] and in experiment [5] was “inactive” each time. In addition, the Potency in experiment [3] was 10.7 µM (active).
For `CCCCN(Cc1ccccc1)C(=O)c1oc(=O)c2ccccc2c1-c1ccc(C)cc1`, the Potency entry in experiment [1], in experiment [2], in experiment [3], in experiment [4] and in experiment [5] was “inactive” throughout.
Take `CCc1ccc(C=C2SC(=S)N(CCCC(=O)Nc3ccc(C(=O)O)cc3)C2=O)cc1`: the Potency result in experiment [1], in experiment [2], in experiment [3], in experiment [4] and in experiment [5] was “inactive” throughout.
For `CCN(c1ccc(NC(=O)CCc2nc3sc4c(c3c(=O)[nH]2)CCCC4)cc1)C(C)C`, the Potency result in experiment [1] and in experiment [3] was “inactive” throughout. For the same compound, the activation in experiment [2] was -1.91% [at 17.1 µM, percent relative to cAMP agonist control] (inactive); in experiment [5], 2.05% [at 30.8 µM] (inactive). Further, in experiment [4], the activity change, negative = inhibition was -10.9% [at 30.8 µM] (inactive).
As for `CCOC(=O)C1=C(C)NC(C)=C(C(=O)OCC)C1c1ccc([N+](=O)[O-])s1`, the Potency result in experiment [1], in experiment [2], in experiment [4] and in experiment [5] was “inactive” each time. Besides, the Potency entry in experiment [3] was “inactive and 42.6 µM (active)”.
For `O=C(CCC(=O)N1CCSc2ccccc21)NCc1cccc(Br)c1`, the Potency entry in experiment [1] and in experiment [3] was “inactive” each time. The activation in experiment [2] was 9.98% [at 17.1 µM, percent relative to cAMP agonist control] (inactive); in experiment [5], 10% [at 30.8 µM] (inactive). Also, the activity change, negative = inhibition in experiment [4] was 0.997% [at 30.8 µM] (inactive).
In the case of `O=C(N/N=C/c1ccccc1O)/C(=C/c1ccccc1)CCO`, the Potency result in experiment [1], in experiment [2], in experiment [3], in experiment [4] and in experiment [5] was “inactive” throughout.
Regarding `O=[N+]([O-])c1cc(CN2CCN(c3cccc(C(F)(F)F)c3)CC2)c2cccnc2c1O`, the Potency entry in experiment [1], in experiment [2], in experiment [3], in experiment [4] and in experiment [5] was “inactive” each time.
On to `CC1=C(C(=O)OC(C)C)C(c2ccc(C)o2)C(C(=O)OC(C)C)=C(C)N1`, for which the Potency result in experiment [1], in experiment [2], in experiment [4] and in experiment [5] was “inactive” throughout. The Potency in experiment [3] was 30.1 µM (active).
Consider `CC(C)CCNc1c(-c2cccs2)nc2ccccn12`, for which the Potency entry in experiment [1], in experiment [2], in experiment [3], in experiment [4] and in experiment [5] was “inactive” throughout.
As to `Cc1ccc(C)c(N2CCN(C(=O)c3cccn4c(=O)c5ccccc5nc34)CC2)c1`, the Potency result in experiment [1], in experiment [2], in experiment [3], in experiment [4] and in experiment [5] was “inactive” in each case.
As to `O=C(COC(=O)c1ccc([N+](=O)[O-])s1)NCc1ccccc1`, the Potency result in experiment [1], in experiment [2], in experiment [3], in experiment [4] and in experiment [5] was “inactive” each time.
Turning to `Cc1ccc(S(=O)(=O)N/N=C/c2cc(Br)ccc2O)cc1`, the Potency result in experiment [1], in experiment [2], in experiment [3], in experiment [4] and in experiment [5] was “inactive” in each case.
Take `Cc1ccc(CSC2=NCCN2S(=O)(=O)c2ccc(F)cc2)cc1`: the Potency result in experiment [1] and in experiment [3] was “inactive” in each case. Moreover, the activation was 1.66% [at 17.1 µM, percent relative to cAMP agonist control] (inactive) in experiment [2] and 4.55% [at 30.8 µM] (inactive) in experiment [5]. Also, the activity change, negative = inhibition in experiment [4] was -7.41% [at 30.8 µM] (inactive).
On to `N#C/C(=C/c1ccc(-c2ccc(S(N)(=O)=O)cc2)o1)c1nc2ccccc2s1`, for which the Potency result in experiment [1] and in experiment [3] was “inactive” in each case. The activation was -24.7% [at 17.1 µM, percent relative to cAMP agonist control] (inactive) in experiment [2] and -62% [at 30.8 µM] (inactive) in experiment [5]. The activity change, negative = inhibition in experiment [4] is 5.29% [at 30.8 µM] (inactive).
For the compound `COCCNc1nc(Oc2ccccc2)c2sccc2n1`, the Potency result in experiment [1], in experiment [2], in experiment [3], in experiment [4] and in experiment [5] was “inactive” throughout.
`COc1ccc(S(=O)(=O)Nc2ccc3cn[nH]c3c2)cc1C`: the Potency entry in experiment [1], in experiment [2], in experiment [4] and in experiment [5] was “inactive” throughout. Besides, the Potency in experiment [3] is 67.5 µM (active).
Take `CCC(=O)N(CCC(c1ccccc1)c1ccc2c(c1)OCO2)Cc1ccc(OC(C)C)cc1` (stereo not given): the Potency result in experiment [1], in experiment [2], in experiment [3], in experiment [4] and in experiment [5] was “inactive” each time.
In the case of `Cn1c(=O)c2c(SCc3cccnc3)nc(CC(C)(C)C)nc2n(C)c1=O`, the Potency entry in experiment [1] and in experiment [3] was “inactive” in each case. In addition, the activation in experiment [2] was 6.82% [at 17.1 µM, percent relative to cAMP agonist control] (inactive); in experiment [5] it was 9.84% [at 30.8 µM] (inactive). Also, the activity change, negative = inhibition in experiment [4] is -15.2% [at 30.8 µM] (inactive).
`Cc1ccc(C)n1-c1ccc(C(=O)/C=C/N(C)C)cc1`: the Potency result in experiment [1] and in experiment [3] was “inactive” throughout. Besides, the activation is 4.94% [at 17.1 µM, percent relative to cAMP agonist control] (inactive) in experiment [2] and 0.307% [at 30.8 µM] (inactive) in experiment [5]. The activity change, negative = inhibition in experiment [4] is -17.3% [at 30.8 µM] (inactive).
Turning to `COc1ccc2c(c1)c(=O)oc1c(C)c(OCc3cc(C(=O)O)oc3C)ccc12`, the Potency entry in experiment [1], in experiment [2], in experiment [3], in experiment [4] and in experiment [5] was “inactive” throughout.
With `Cc1ccc(NC(=O)C2(C)CCN2CCc2ccccc2)cc1` (stereo not given), the Potency entry in experiment [1] and in experiment [3] was “inactive” in each case. Further, the activation was -1.02% [at 17.1 µM, percent relative to cAMP agonist control] (inactive) in experiment [2] and 6.12% [at 30.8 µM] (inactive) in experiment [5]. The activity change, negative = inhibition in experiment [4] is 1.14% [at 30.8 µM] (inactive).
For the compound `Cc1ccc(-c2nc3ccc(C)cn3c2Cc2ccccc2C(F)(F)F)cc1`, the Potency entry in experiment [1], in experiment [2], in experiment [3], in experiment [4] and in experiment [5] was “inactive” each time.
With `CCCc1nc2c(Cl)cc(C(F)(F)F)cn2c1Cc1ccc(OC)cc1C`, the Potency entry in experiment [1] and in experiment [3] was “inactive” throughout. The activation in experiment [2] is 5.33% [at 17.1 µM, percent relative to cAMP agonist control] (inactive); in experiment [5] it was 14.3% [at 30.8 µM] (inactive). Also, the activity change, negative = inhibition in experiment [4] was -8.15% [at 30.8 µM] (inactive).
In the case of `C/C(=N\NC(=O)c1cc2ccccc2cc1O)c1ccc(C)o1`, the Potency entry in experiment [1] and in experiment [3] was “inactive” in each case. Besides, the activation in experiment [2] was -0.964% [at 17.1 µM, percent relative to cAMP agonist control] (inactive); in experiment [5] it was 28.4% [at 30.8 µM] (inactive). Moreover, in experiment [4], the activity change, negative = inhibition is -5.69% [at 30.8 µM] (inactive).
Regarding `O=c1[nH]c(C2CCN(S(=O)(=O)c3ccccc3F)CC2)nc2c1nnn2Cc1ccc(F)cc1`, the Potency result in experiment [1], in experiment [2], in experiment [3], in experiment [4] and in experiment [5] was “inactive” each time.
As for `O=C(C1CC1)N1CCCC(c2ccc(Cl)cc2)=N1`, the Potency entry in experiment [1] and in experiment [3] was “inactive” in each case. In addition, the activation in experiment [2] was -19.8% [at 17.1 µM, percent relative to cAMP agonist control] (inactive); in experiment [5], -0.772% [at 30.8 µM] (inactive). Moreover, the activity change, negative = inhibition in experiment [4] was -19% [at 30.8 µM] (inactive).
Consider `CCN1CCc2c(sc(-n3cccc3)c2C(C)NC(=O)Nc2ccc(C(=O)OC)cc2)C1` (stereo not given), for which the Potency result in experiment [1], in experiment [2], in experiment [3], in experiment [4] and in experiment [5] was “inactive” each time.
On to `O=C(CCn1cnc2onc(-c3ccc(F)cc3)c2c1=O)Nc1ccc(F)c(Cl)c1`, for which the Potency entry in experiment [1], in experiment [2], in experiment [3], in experiment [4] and in experiment [5] was “inactive” throughout.
As for `CCOP(=O)(OCC)C(Cc1ccccc1)N=C(c1ccccc1)c1ccccc1` (stereo not given), the Potency entry in experiment [1] and in experiment [3] was “inactive” in each case. In addition, the activation is 2.26% [at 17.1 µM, percent relative to cAMP agonist control] (inactive) in experiment [2] and 12.6% [at 30.8 µM] (inactive) in experiment [5]. Further, in experiment [4], the activity change, negative = inhibition was 3.36% [at 30.8 µM] (inactive).
